This note sets out measurements from ChEMBL document CHEMBL2218924, “A broad activity screen in support of a chemogenomic map for kinase signalling research and drug discovery” (Biochem J, 2013).

By residual activity is commonly meant the signal under treatment as a percentage of the control signal.

For assay [1], the target named is T1, Muscle, skeletal receptor tyrosine-protein kinase (Homo sapiens) (UniProt O15146).
T1 sequence (whole entry): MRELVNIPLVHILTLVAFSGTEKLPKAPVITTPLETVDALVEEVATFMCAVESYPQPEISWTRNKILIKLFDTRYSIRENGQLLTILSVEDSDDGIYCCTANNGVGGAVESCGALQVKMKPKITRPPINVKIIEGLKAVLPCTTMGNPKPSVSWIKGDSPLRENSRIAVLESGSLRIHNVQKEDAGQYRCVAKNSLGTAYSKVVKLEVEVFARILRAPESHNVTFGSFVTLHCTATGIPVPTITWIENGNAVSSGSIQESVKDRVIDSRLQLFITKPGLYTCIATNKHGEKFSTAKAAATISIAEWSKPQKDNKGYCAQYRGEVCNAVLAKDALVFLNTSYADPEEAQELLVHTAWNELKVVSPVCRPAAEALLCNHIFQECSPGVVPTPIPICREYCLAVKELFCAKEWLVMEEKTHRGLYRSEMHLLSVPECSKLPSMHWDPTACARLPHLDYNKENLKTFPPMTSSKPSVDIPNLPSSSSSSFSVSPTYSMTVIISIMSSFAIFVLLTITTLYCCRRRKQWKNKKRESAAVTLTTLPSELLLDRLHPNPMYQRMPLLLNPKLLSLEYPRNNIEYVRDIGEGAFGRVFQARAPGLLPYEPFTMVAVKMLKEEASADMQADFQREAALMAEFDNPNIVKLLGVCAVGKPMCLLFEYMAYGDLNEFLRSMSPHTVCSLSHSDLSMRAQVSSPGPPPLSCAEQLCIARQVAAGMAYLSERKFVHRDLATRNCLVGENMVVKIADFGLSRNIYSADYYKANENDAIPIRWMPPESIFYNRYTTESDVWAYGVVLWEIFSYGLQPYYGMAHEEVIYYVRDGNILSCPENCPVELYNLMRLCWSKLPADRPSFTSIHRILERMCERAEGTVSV
Particulars: at 1 µM.

Assay [2] deals with T1, Muscle, skeletal receptor tyrosine-protein kinase (Homo sapiens). The following applies: at 10 µM.
Assay [3] addresses T2, Serine/threonine-protein kinase Nek11 (Homo sapiens) (UniProt Q8NG66).
T2 sequence (whole entry): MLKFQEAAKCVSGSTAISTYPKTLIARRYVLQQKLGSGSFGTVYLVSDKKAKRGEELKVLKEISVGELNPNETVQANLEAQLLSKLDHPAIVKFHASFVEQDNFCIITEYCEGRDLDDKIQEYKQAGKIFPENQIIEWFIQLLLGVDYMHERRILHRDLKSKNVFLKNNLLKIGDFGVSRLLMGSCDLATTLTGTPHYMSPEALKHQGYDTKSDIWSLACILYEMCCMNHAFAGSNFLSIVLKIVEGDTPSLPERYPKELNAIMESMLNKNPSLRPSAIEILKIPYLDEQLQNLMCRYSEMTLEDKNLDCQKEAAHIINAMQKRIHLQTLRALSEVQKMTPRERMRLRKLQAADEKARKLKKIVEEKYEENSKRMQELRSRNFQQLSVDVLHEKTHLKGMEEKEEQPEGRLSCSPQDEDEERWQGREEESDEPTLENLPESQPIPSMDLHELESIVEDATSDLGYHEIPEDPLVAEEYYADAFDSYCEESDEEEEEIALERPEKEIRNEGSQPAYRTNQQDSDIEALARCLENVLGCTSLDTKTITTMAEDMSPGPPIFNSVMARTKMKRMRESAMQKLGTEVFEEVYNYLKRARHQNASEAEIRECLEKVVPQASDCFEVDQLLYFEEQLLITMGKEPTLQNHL
Particulars: at 1 µM.

For assay [4], the target named is T2, Serine/threonine-protein kinase Nek11 (Homo sapiens). Particulars: at 10 µM.
Assay [5] has as its target T3, Serine/threonine-protein kinase Nek2 (Homo sapiens) (UniProt P51955).
T3 sequence (whole entry): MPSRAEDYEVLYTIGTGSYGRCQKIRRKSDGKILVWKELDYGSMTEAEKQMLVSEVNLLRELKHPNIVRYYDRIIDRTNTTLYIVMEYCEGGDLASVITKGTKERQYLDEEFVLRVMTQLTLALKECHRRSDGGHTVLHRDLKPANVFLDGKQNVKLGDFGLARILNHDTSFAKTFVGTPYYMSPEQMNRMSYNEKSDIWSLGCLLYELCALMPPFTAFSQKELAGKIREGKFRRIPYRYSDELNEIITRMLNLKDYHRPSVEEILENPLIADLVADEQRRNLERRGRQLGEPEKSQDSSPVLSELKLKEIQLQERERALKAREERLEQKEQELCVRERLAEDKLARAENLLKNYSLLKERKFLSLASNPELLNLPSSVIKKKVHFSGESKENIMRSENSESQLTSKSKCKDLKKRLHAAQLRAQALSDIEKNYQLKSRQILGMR
Particulars: at 1 µM.

Assay [6] addresses T3, Serine/threonine-protein kinase Nek2 (Homo sapiens). Particulars: at 10 µM.
Assay [7] concerns the target T4, Serine/threonine-protein kinase Nek3 (Homo sapiens) (UniProt P51956).
T4 sequence (whole entry): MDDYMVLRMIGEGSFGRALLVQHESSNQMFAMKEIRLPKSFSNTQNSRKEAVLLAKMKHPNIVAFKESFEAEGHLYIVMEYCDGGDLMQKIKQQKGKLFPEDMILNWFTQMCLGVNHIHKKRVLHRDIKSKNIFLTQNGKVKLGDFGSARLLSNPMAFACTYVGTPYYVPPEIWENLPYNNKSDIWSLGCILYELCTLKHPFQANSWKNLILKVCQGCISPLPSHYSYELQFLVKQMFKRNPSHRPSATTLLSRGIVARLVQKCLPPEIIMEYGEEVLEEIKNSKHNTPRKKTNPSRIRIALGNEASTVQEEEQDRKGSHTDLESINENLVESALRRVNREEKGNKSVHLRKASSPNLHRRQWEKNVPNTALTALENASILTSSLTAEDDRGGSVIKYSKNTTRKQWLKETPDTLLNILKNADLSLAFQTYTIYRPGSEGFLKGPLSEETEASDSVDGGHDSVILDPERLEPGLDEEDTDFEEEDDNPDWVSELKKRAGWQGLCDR
The following applies: at 1 µM.

For assay [8], the target named is T4, Serine/threonine-protein kinase Nek3 (Homo sapiens). Particulars: at 10 µM.
The target in assay [9] is Serine/threonine-protein kinase tousled-like 2 (Homo sapiens) (UniProt Q86UE8). Particulars: at 1 µM.
Serine/threonine-protein kinase tousled-like 2 (Homo sapiens), sequence (Q86UE8 whole entry, looked up): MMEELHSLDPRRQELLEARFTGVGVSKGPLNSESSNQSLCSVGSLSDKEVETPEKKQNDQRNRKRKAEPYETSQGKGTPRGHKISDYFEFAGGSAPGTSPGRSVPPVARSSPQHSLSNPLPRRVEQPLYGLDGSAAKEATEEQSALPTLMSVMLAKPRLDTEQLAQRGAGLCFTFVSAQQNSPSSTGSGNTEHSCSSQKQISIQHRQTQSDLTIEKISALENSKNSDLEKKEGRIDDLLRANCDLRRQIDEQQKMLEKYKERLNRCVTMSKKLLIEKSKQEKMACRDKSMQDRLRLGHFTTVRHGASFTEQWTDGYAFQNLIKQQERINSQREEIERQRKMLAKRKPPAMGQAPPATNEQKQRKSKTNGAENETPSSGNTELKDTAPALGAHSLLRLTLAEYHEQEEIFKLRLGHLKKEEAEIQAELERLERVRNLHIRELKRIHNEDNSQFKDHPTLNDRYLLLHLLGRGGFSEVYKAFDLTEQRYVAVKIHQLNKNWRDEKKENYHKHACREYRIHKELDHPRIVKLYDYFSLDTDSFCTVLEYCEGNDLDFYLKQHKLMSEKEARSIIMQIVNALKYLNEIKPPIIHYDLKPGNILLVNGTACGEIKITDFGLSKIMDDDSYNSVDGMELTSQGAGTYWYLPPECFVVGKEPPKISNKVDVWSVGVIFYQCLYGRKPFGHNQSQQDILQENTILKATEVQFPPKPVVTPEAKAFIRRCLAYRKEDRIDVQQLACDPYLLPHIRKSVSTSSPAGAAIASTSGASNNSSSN
Assay [10] shares this target. Particulars: at 10 µM.
Assay [11] has as its target T5, Testis-specific serine/threonine-protein kinase 1 (Homo sapiens) (UniProt Q9BXA7).
T5 sequence (whole entry): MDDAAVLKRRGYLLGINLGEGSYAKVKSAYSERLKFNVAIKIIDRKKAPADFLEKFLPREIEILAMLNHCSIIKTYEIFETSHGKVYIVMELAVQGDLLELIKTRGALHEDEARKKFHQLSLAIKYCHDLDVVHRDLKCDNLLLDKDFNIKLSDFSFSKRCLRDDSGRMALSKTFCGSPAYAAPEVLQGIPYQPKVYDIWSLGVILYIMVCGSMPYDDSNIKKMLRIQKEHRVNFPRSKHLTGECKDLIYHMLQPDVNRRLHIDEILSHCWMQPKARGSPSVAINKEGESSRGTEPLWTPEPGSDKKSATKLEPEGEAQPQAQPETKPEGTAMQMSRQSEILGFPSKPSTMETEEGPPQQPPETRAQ
Particulars: at 1 µM.

Assay [12] addresses T5, Testis-specific serine/threonine-protein kinase 1 (Homo sapiens). Particulars: at 10 µM.
Assay [13] has as its target T6, Testis-specific serine/threonine-protein kinase 2 (Homo sapiens) (UniProt Q96PF2).
T6 sequence (whole entry): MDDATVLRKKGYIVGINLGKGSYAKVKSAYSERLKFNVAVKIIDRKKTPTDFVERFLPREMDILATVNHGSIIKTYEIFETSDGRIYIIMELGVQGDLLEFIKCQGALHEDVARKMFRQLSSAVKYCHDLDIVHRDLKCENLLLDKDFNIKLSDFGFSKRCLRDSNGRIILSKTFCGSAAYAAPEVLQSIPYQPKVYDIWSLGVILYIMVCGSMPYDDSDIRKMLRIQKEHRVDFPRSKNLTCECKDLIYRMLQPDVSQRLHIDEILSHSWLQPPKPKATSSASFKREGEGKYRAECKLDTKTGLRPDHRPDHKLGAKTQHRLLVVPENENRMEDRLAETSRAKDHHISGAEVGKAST
Particulars: at 10 µM.

Assay [14] deals with T7, Tyrosine-protein kinase Tec (Homo sapiens) (UniProt P42680).
T7 sequence (whole entry): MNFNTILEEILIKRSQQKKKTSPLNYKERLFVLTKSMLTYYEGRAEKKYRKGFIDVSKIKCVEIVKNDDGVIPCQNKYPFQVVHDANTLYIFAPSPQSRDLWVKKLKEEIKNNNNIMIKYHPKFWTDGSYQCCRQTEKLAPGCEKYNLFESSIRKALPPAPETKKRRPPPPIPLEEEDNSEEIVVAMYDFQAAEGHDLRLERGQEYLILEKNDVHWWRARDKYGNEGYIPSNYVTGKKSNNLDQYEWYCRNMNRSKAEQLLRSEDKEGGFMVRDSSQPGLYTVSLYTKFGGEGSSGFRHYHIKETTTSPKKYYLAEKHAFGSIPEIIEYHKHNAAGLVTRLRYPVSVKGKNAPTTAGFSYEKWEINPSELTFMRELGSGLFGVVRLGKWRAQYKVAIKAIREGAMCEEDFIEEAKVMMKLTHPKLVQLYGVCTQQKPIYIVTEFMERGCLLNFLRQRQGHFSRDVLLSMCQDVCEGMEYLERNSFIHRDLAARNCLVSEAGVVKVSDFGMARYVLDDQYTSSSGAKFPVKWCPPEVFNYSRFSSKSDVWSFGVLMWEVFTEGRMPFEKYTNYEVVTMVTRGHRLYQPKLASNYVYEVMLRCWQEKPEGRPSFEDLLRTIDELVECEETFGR
The following applies: at 1 µM.

For assay [15], the target named is T7, Tyrosine-protein kinase Tec (Homo sapiens). The following applies: at 10 µM.
The target in assay [16] is Angiopoietin-1 receptor (Homo sapiens) (UniProt Q02763). Particulars: at 1 µM.
Angiopoietin-1 receptor (Homo sapiens), sequence (Q02763 whole entry): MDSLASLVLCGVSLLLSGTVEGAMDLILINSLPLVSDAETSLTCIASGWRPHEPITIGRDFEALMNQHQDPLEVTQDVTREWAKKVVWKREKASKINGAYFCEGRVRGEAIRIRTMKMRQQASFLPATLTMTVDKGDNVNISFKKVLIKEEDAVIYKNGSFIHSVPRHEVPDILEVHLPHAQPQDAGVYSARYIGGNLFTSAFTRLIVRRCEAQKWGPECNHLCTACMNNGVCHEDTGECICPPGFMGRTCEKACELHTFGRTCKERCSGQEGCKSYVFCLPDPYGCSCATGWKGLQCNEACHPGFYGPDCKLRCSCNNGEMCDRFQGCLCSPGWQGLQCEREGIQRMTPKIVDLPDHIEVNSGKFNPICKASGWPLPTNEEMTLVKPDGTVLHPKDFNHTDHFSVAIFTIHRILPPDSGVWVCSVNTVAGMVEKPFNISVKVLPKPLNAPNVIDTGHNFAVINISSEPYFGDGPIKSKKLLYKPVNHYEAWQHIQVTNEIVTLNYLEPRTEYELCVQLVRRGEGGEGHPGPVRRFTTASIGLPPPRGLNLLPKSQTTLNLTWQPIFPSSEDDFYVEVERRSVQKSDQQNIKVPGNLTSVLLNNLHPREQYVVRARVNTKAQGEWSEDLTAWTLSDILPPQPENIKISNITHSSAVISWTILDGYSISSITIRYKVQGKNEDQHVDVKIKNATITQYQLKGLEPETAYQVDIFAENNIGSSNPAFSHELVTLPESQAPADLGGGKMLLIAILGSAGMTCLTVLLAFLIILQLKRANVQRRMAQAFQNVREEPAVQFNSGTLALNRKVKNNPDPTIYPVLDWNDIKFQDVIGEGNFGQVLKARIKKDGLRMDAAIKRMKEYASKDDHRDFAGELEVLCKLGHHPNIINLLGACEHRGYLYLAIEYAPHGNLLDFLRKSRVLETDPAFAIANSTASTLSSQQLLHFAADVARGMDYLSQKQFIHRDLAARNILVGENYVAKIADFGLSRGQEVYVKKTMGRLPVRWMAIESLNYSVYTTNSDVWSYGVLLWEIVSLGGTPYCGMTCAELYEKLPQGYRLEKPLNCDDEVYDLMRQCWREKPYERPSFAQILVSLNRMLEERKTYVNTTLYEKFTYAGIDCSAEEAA
The target is the same in assay [17]. The following applies: at 10 µM.
Assay [18] deals with High affinity nerve growth factor receptor (Homo sapiens) (UniProt P04629). The following applies: at 1 µM.
High affinity nerve growth factor receptor (Homo sapiens), sequence (P04629 33-796 limits assumed): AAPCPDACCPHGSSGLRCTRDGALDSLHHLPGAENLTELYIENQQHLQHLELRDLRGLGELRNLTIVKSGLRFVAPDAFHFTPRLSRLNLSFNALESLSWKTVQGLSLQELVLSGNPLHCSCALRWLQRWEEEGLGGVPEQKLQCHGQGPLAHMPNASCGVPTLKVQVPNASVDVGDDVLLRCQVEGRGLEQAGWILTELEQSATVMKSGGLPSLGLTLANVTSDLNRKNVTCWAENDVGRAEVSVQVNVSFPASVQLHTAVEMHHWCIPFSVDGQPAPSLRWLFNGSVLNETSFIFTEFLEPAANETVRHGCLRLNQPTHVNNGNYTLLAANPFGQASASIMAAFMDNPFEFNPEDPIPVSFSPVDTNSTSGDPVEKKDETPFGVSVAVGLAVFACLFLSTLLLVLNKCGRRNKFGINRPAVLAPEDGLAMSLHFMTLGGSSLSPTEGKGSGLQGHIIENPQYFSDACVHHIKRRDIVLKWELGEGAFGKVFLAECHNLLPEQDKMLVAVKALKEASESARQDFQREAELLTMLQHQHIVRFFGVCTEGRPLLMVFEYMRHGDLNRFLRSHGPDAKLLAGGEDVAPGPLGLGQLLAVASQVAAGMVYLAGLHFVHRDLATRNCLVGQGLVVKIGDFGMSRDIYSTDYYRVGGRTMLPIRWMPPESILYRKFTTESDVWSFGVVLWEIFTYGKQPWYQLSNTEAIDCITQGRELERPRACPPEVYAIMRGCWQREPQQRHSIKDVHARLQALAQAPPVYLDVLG
For assay [19] the target is unchanged. Particulars: at 10 µM.
Assay [20] deals with BDNF/NT-3 growth factors receptor (Homo sapiens) (UniProt Q16620). Particulars: at 1 µM.
BDNF/NT-3 growth factors receptor (Homo sapiens), sequence (Q16620 32-822 limits assumed): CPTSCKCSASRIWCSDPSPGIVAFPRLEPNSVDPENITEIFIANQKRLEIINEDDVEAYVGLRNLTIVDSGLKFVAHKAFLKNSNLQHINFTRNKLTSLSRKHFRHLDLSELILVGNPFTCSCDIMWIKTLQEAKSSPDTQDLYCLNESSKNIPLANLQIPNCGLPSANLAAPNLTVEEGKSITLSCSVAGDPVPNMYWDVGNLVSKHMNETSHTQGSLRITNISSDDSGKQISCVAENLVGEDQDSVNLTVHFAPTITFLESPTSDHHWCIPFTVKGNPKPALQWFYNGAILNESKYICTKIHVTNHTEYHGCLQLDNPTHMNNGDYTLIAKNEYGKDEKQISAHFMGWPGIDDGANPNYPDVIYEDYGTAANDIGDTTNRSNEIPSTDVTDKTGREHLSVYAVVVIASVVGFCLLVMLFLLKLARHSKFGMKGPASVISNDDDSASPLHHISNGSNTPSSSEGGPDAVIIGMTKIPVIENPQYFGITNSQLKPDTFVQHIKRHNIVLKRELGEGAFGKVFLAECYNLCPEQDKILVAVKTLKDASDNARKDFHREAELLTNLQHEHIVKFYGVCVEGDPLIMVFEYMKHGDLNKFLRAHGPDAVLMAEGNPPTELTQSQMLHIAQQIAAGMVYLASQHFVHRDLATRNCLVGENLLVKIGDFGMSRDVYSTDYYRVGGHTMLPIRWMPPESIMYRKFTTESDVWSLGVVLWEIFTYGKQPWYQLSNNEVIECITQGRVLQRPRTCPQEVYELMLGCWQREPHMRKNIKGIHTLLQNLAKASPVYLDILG

Regarding `O=C1NC(=O)c2cc(Nc3ccc(F)cc3)c(Nc3ccc(F)cc3)cc21`, the residual activity in assay [1] came out at 34%; in [2], 3%; in assay [3], 70%; in [4], 93%; in [5], 77%; in assay [6], 94%. The residual activity turned out to be 109% in assay [7]; 81% in assay [8]; 101% in assay [9]; 85% in assay [10]; 94% in assay [11]; 81% in assay [12]. Besides, the residual activity in assay [13] came to 61%; in assay [14] it was 87%; in assay [15], 60%; in assay [16], 70%; in assay [17] it was 44%; in [18] it was 84%. The residual activity turned out to be 56% in assay [19] and 100% in [20].
For `O=C1c2ccccc2-[n+]2ccc3c([nH]c4ccccc43)c21`, the residual activity in assay [1] was determined as 85%; in assay [2], 88%; in [3], 48%; in assay [4] it was 44%; in [5] it was 90%; in [6], 87%. Moreover, the residual activity amounted to 88% in [7]; 90% in assay [8]; 80% in assay [9]; 83% in assay [10]; 90% in assay [11]; 89% in [12]. In addition, the residual activity in [13] was determined as 86%; in assay [14] it was 77%; in [15], 74%; in assay [16] it was 90%; in assay [17], 78%; in assay [18], 83%. The residual activity in assay [19] was 47%; in assay [20], 89%.
As for `Cc1nc(-c2ccccc2)c(-c2ccncc2)o1`, the residual activity in assay [1] stood at 113%; in assay [2], 94%; in assay [3], 81%; in assay [4] it was 85%; in [5], 103%; in assay [6] it was 102%. Moreover, the residual activity in assay [7] was 102%; in assay [8], 114%; in assay [9], 106%; in [10], 103%; in assay [11] it was 100%; in assay [12], 88%. The residual activity in [13] worked out at 98%; in assay [14], 103%; in assay [15], 42%; in assay [16] it was 100%; in assay [17], 122%; in assay [18], 117%. Also, the residual activity in assay [19] was found to be 95%; in assay [20], 55%.
